Drawing on the supplement of paper PMC4894684, this text covers parasite growth for 15 molecules.

Structures can show the parent of a compound that is named as a salt. ± gives the standard deviation of the averaged measurements.

The assay concerns Toxoplasma gondii RH (in HFF). Put plainly: parasite growth relative to the screen mean (all compounds = 100%); higher = less inhibition of parasite growth. As to conditions: 5 µM; 72 h; oxygen 21 %. The procedure, abridged: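 Parasite growth was reported relative to the screen mean. In that scale, the mean of all compounds equals 100%, and values are averaged over two screens. Compounds from 10 mM DMSO stocks were pin-transferred to 5 µM final onto confluent human foreskin fibroblasts in 96-well plates, infected within 2 h with RH β-Gal–GFP Toxoplasma (MOI 1:5) and grown 72 h at 21% O2, with parasite number read by a CPRG β-Gal assay against in-plate standard curves. Uninfected host-cell viability was checked with CellTiter-Blue.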
`O=C1CCCN1CC#CCN1CCCC1` [Oxotremorine sesquifumarate] showed a parasite growth of 92 ± 32%. Regarding `CC(C)C[C@@H](N)C1(c2ccc(Cl)cc2)CCC1`, the parasite growth is 111.4 ± 0.42%. For `c1ccc2nc(N3CCNCC3)ccc2c1` [Quipazine dimaleate], the parasite growth was determined as 115 ± 8.3%.

Take `O=C(CCCN1CCC2(CC1)C(=O)N(Cc1cccc(F)c1)CN2c1ccccc1)c1ccc(F)cc1` [3'-Fluorobenzylspiperone maleate]: the parasite growth was less than 0%. Take `CC(C)n1cnc2c(C(=O)N[C@H]3CN4CCC3CC4)cc(Cl)cc21`: the parasite growth came out at 71.5 ± 9.6%. On to `c1cc(Cc2cnc[nH]2)ccn1` [Immethridine dihydrobromide], for which the parasite growth came to 133 ± 31%. For `COc1cc2c(cc1O)C(CCc1ccc(Cl)cc1)N(C)CC2` (stereo not given), the parasite growth worked out at 58.7 ± 22%. In the case of `CCOC(=O)c1cncn1[C@H](C)c1ccccc1` [Etomidate], the parasite growth was 114 ± 17%.

In the case of `CCOc1cncc(/C=C/CCNC)c1` [TC 2559 difumarate], the parasite growth worked out at 90.8 ± 7%. As for `c1ccc(CC(c2ccccc2)N2CCCCC2)cc1` (racemic) [(±)-1-(1,2-Diphenylethyl)piperidine maleate], the parasite growth was determined as 124 ± 20%. Next, `COc1ccc(C(=O)c2c(C)n(CCN3CCOCC3)c3cc(I)ccc23)cc1`: 149 ± 18%; `CCOC(=O)c1ncn2c1[C@@H]1CCCN1C(=O)c1cc(OC)ccc1-2`: 93.9 ± 12%; `O=C(N[C@H]1CN2CCC1CC2)c1ccc(Cl)cc1`: 146 ± 25%. `COc1ccc2c(c1)c(CCN1CCOCC1)c(C)n2C(=O)c1cccc(Cl)c1Cl` showed a parasite growth of 145 ± 22%. Consider `CC[C@@H](CO)NC(=O)[C@@H]1C=C2c3cccc4c3c(cn4C)C[C@H]2N(C)C1` [Methysergide maleate], for which the parasite growth is 189 ± 24%.
